These results are taken from PubChem BioAssay AID687030 (Broad Institute, 2013).

The whole screen tested about 1,400 compounds, of which about 10 (0.7%) were called active. A selection follows. Potency and affinity values are given separately. Values without a mark were called inactive. The rule behind the calls is not given here.

A short description of the test: viability loss in BHK-21 cells – cell-based, plate reader, cherry-pick samples, cytotoxicity control, dose response (AID 687030).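 Note: cells were exposed to compound for three days before reading.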 The conditions noted are these: series mostly up to 19.5 µM; activity change, negative = toxicity: at the top concentration.
In the case of `C=CCC1NS(=O)(=O)OC(COC)C1C` (configuration not stated), the “activity change, negative = toxicity” value was 7.81%.
As for `COCCCNc1oc(-c2ccccc2F)nc1C#N`, the figure is -1.28%.
With `COc1ccc(-c2cc(NC=O)c3ncc(-c4cc(OC)c(OC)c(OC)c4)n3c2)c(OC)c1`, the “activity change, negative = toxicity” value is -22.7%.
Consider `COC(=O)C(Cc1csc2ccc(Cl)cc12)NC(=O)c1ccc(Cl)cc1` (configuration not stated), for which the “activity change, negative = toxicity” value is 1.57%.
Regarding `COc1ccc(NC(=O)N[C@H]2CC[C@@H](CCn3cc(C4(O)CCCC4)nn3)O[C@@H]2CO)cc1`, the “activity change, negative = toxicity” value is -4.13%.
As for `COc1ccc(NC(=O)N[C@@H]2CC[C@@H](CCNS(=O)(=O)c3cccc(Cl)c3)O[C@@H]2CO)cc1`, the figure is 8.65%.
For the molecule `O=C(c1cccc(Cl)c1)N1CCC2(CC1)NCCc1[nH]cnc12`, the “activity change, negative = toxicity” value is -0.584%.
Take `O=C(NCCN1CCOCC1)c1ccc2c(c1)N(Cc1ccc(F)cc1)C(=O)CS2`: the “activity change, negative = toxicity” value was -1.79%.
As for `Cc1ccc(C(=O)NCC(=O)NCC(c2cccs2)N2CCOCC2)cc1C` (configuration not stated), the figure is -3.9%; as for `C[C@@H]1CN([C@H](C)CO)C(=O)c2cc(NC(=O)Nc3ccc(C(F)(F)F)cc3)ccc2O[C@H]1CN(C)C(=O)NC1CCCCC1`, -6.24%; as for `CCCN(C)C1CN(Cc2cn(Cc3ccc(C)cc3)nn2)S(=O)(=O)C1` (configuration not stated), 1.6%.
As for `COc1ccccc1N1CCN(Cc2cnc3ccc(Cl)cn23)CC1`, the figure is 5.21%; as for `C[C@H]1CN([C@@H](C)CO)C(=O)c2cccc(NC(=O)C3CCCCC3)c2O[C@@H]1CN(C)Cc1ccc(C(=O)Nc2ccccc2N)cc1`, -1.15%.
As for `C[C@@H]1CCCCO[C@@H](CN(C)C(=O)Nc2cccc3ccccc23)[C@H](C)CN([C@H](C)CO)C(=O)c2cc(NC(=O)CCC(F)(F)F)ccc2O1`, the figure is 4.27%; as for `CCOC(=O)C1CCCN(c2c(N3CCOCC3)c(=O)c2=O)C1` (configuration not stated), 1.44%; as for `O=C(CN1CCN(C(=O)C2CCC2)CC1)Nc1ccc(F)cc1`, -23.3%.
Regarding `CCCCNC(=O)O[C@H]1C[C@@H]2CCN3C(=O)CCC[C@H]([C@H]1Cc1ccccc1)[C@H]23`, the “activity change, negative = toxicity” value is -3.09%.
As for `Cn1cnc(S(=O)(=O)N[C@@H]2CC[C@H](CC(=O)NCC3CCCCC3)O[C@@H]2CO)c1`, the figure is -3.49%; as for `CCC1(c2ccccc2)NC(=O)N(CC(=O)Nc2ccccc2C(=O)N2CCCCC2)C1=O` (configuration not stated), 5.31%.
In the case of `CS(=O)(=O)c1cccc(-c2nnc(NC(=O)c3ccc(S(=O)(=O)N4CCCC4)cc3)o2)c1`, the “activity change, negative = toxicity” value is 3.15%.
Turning to `Clc1cc(Br)ccc1OCCOCCN1CCCC1`, the “activity change, negative = toxicity” value is 1.69%.
Turning to `Clc1cc(Br)ccc1OCCCn1ccnc1`, the “activity change, negative = toxicity” value was -1.16%.
As for `c1cc(-c2ccc(N3CCOCC3)cc2)n2cnnc2c1`, the figure is 2.6%.
As for `COc1ccc(C2CC(c3ccccc3)=NN2S(=O)(=O)c2ccccc2)c(OC)c1` (configuration not stated), the figure is 5.02%.
As for `O=C(C[C@@H]1CC[C@@H]2[C@H](COC[C@H](O)CN2CC2CCOCC2)O1)N1CCOCC1`, the figure is -3.67%; as for `C[C@H](NC(=O)CCCOc1ccc(Cl)cc1Cl)c1nnc2ccccn12`, -0.687%.
As for `Cc1ccc(NC(=O)c2nc[nH]c2C(=O)N[C@@H](C)C(=O)OC(C)(C)C)cc1`, the “activity change, negative = toxicity” value is -2.08%.
As for `Cc1ccc(NC(=O)c2ccc3c(c2)OCO3)cc1Cl`, the figure is 2.36%; as for `COc1ccc(OC)c(CN2C(=O)CN(S(C)(=O)=O)CC2(C)C(=O)NCc2ccccc2)c1` (configuration not stated), 6.21%.
In the case of `CNC(=O)C[C@H]1CC[C@@H]2[C@H](COC[C@@H](O)CN2C(=O)Nc2ccc3c(c2)OCO3)O1`, the “activity change, negative = toxicity” value is -2.76%.
The value for `CN(C)C1(CNC(=O)C2CCN(S(=O)(=O)c3ccccc3C(F)(F)F)CC2)CCCCC1` was -1.27%.
As for `CC(C)(C)c1ccc(NC(=O)NC2CCCc3ccccc32)cc1` (configuration not stated), the figure is 5.49%; as for `Cc1ccnc(NC(=O)c2ccc(Cl)c(S(=O)(=O)N3CCCC3)c2)c1`, 1.18%; as for `COc1cccc(NC(=O)CN(C)C(=O)c2cccc(S(=O)(=O)N3c4ccccc4CC3C)c2)c1` (configuration not stated), -7.69%.
As for `O=C(O)[C@]1(S(=O)(=O)c2ccccc2)C[C@@H]2ON=C(c3cccc(Br)c3)[C@@H]2C1`, the figure is -0.71%; as for `COc1cccc(-c2ncc3ccccc3c2COC(=O)c2ccc(F)cc2)c1`, -5.22%.
As to `COc1ccc(C(N)c2csc(Nc3cc(Oc4ccccc4)ncn3)n2)cc1` (configuration not stated), the “activity change, negative = toxicity” value was 2.64%.
As for `CCN1[C@H](C(=O)NCCCN(C)C)[C@@H](CO)[C@@H]2Cn3c(ccc(-c4cccc(F)c4)c3=O)[C@@H]21`, the figure is -0.329%.
With `Cc1nc(CCNC(=O)CC2C(=O)NCCN2CC(C)C)nc2c1CCC2` (configuration not stated), the “activity change, negative = toxicity” value was 1.12%.
`CCCS(=O)(=O)N1CCCC(C(=O)NCCc2cccc(C)c2)C1` (configuration not stated): the “activity change, negative = toxicity” value was -3.14%.
With `C[C@@H]1CN([C@@H](C)CO)S(=O)(=O)c2ccc(-c3ccncc3)cc2O[C@H]1CN(C)C(=O)CC1CC1`, the “activity change, negative = toxicity” value was -5.55%.
As to `CC(=O)NC[C@H]1[C@H](c2ccc(-c3ccccc3F)cc2)[C@@H](CO)N1C(=O)C1CC1`, the “activity change, negative = toxicity” value was -6.85%.
As for `N#C[C@@H]1[C@H](c2ccc(-c3ccccc3F)cc2)[C@H](CO)N1C(=O)C1CC1`, the figure is -10.2% [at 21 µM].
For the molecule `CCCNC(=O)C1(C)CCCN(Cc2ccc(C#N)cc2)C1` (configuration not stated), the “activity change, negative = toxicity” value is -0.631%.
The value for `O=C(c1cc(-c2cccs2)on1)N1CCCc2ccccc21` was 4.97%.
The value for `O=C1CCN(CCc2ccccc2)CCN1[C@H](COc1ccccc1)c1ccccc1` was 2.11%; that for `O=C1CN(C(=O)COC(=O)c2c(F)cccc2Cl)c2ccccc2N1` was 7.85%; that for `COc1ccc(NC(=O)COC(=O)c2c(C)noc2C)cc1Cl` was -6.26%.
The value for `C[C@H]1[C@H](c2ccccc2)C[C@@H](C(=O)O)C1(C)C` was 2.3%; that for `COc1c(Cl)cc(Br)c(OC)c1C(=O)NC(=O)Nc1nc(C)cc(C)n1` was -2.87%; that for `CCCc1nc2c(C)cc(Br)cn2c1Cc1ccc(OC)cc1C` was -5.06%.
Regarding `CCN(c1ccccc1)S(=O)(=O)c1ccc(C(=O)N2CCN(c3ccccc3F)CC2)cc1`, the “activity change, negative = toxicity” value was -0.489%.
Regarding `CCCN1C[C@H](C)[C@H](OC)CN(C)C(=O)c2cc(NS(=O)(=O)c3cn(C)cn3)ccc2OC[C@@H]1C`, the “activity change, negative = toxicity” value was 0.807%.
The value for `C#CCNC(=O)C[C@@H]1C[C@@]2(C(=O)OC)CCCCC=C2N(Cc2cccc3ccccc23)C1=O` was 0.38%.
As for `COc1cccc(S(=O)(=O)N2CC3(CN(C(=O)Nc4ccc(F)cc4)[C@H](CO)c4[nH]c5cc(OC)ccc5c43)C2)c1`, the figure is -0.859%; as for `COc1ccc2c3c([nH]c2c1)[C@H](CO)N(C(=O)c1ccccc1)CC31CN(S(=O)(=O)c2cccs2)C1`, 0.044%; as for `COc1ccccc1NC(=O)N1CCN(c2ccccn2)CC1`, 0.23%.
As for `CCOC(=O)C[C@H]1c2ccccc2S(=O)(=O)N1c1ccccc1`, the figure is 7.34%; as for `O=C(Nc1ccc(Cl)cc1)N(CCCN1CCOCC1)Cc1cccs1`, -0.064%.
`NC[C@H](Cc1ccccc1)NCCCCC1CCCCC1`: the “activity change, negative = toxicity” value was 5.93%.
Take `CO[C@@H](CN(C)C(=O)c1cc(Cl)cc(Cl)c1)[C@H](C)CN(C(=O)Nc1ccc(F)cc1)[C@@H](C)CO`: the “activity change, negative = toxicity” value was 4.92%.
With `COc1cccc(CNC(=O)[C@H]2CCCN2C(=O)C2CCCN2C(=O)c2ccc(OC)c(F)c2)c1` (some centres not stated), the “activity change, negative = toxicity” value was 5.15%.
On to `CCCNC(=O)[C@H]1[C@H](CO)[C@H]2Cn3c(cccc3=O)[C@H]2N1Cc1ccccc1Cl`, for which the “activity change, negative = toxicity” value is -3.48% [at 21 µM].
As for `COc1ccc(-c2sc3cc4c(cc3c2C#Cc2cncn2C)OCO4)cc1`, the figure is -2.31%; as for `CC(C)(C)c1ccc(C(=O)Nc2ccc3c(c2)C(=O)NC3=O)cc1`, 5.72%; as for `CC(=O)Nc1cccc(OCCCNC(=O)c2ccc(C(C)(C)C)cc2)c1`, -2.02%.
Consider `CN1C(=O)c2cc(NC(=O)NCc3ccccc3)ccc2OC[C@H]2O[C@H](CC(=O)NCC3CCCCC3)CC[C@H]21`, for which the “activity change, negative = toxicity” value is -2.23%.
With `Cc1ccccc1OCCC(=O)OCC(=O)NCCc1ccc(S(N)(=O)=O)cc1`, the “activity change, negative = toxicity” value was -0.913%.
Turning to `C[C@H](CO)N1C[C@H](C)[C@@H](CN(C)Cc2ccc3c(c2)OCO3)OCCCC[C@H](C)Oc2ccc(N(C)C)cc2C1=O`, the “activity change, negative = toxicity” value was 2.33%.
The value for `CSc1ccccc1NC(=O)c1cc2c(=O)n3ccccc3nc2s1` was 2.33%.
Regarding `CCN(CC)CCCNc1nc(C)cc(COC)c1C#N`, the “activity change, negative = toxicity” value was -3.72%.
As for `CCCCN(C(=O)c1ccc2c(c1)NC(=O)CS2)c1ccccc1`, the figure is 4.54%; as for `O=C(OCc1ccccc1)N1CCCC2CC1c1ccccc12` (configuration not stated), -1.75%; as for `COc1cccc(OC)c1C(=O)N1CCN(Cc2c[nH]c3ccccc23)CC1`, -1.55%.
As for `O=C(c1ccc(CNc2c(N3CCCC3)c(=O)c2=O)cc1)N1CCN(C2CCCCC2)CC1`, the figure is -6.28%.
Turning to `CCOc1ccccc1-c1nnc(CS(=O)(=O)c2ccccc2)o1`, the “activity change, negative = toxicity” value was 1.34%.
On to `CCOC(=O)c1ccc(NC(=O)c2nc[nH]c2C(=O)NC2CCN(C(=O)OC(C)(C)C)CC2)cc1`, for which the “activity change, negative = toxicity” value was 1.41%.
For the molecule `Cc1cccc(N(C)c2cc(C)nc3nc(C)nn23)c1`, the “activity change, negative = toxicity” value is -4.81%.
The value for `COCc1cccc(-c2csc(C(N)c3ccc(F)c(F)c3)n2)c1` (configuration not stated) was -4.14%.
As for `COc1ccc(S(=O)(=O)N2CCCCN3[C@H](CO)[C@H](c4ccc(C5=CCCC5)cc4)[C@@H]3C2)cc1`, the figure is -2.71%; as for `COC(=O)c1ccc(NC(=O)C2CC3CCC2C3)cc1` (configuration not stated), -2.2%.
The value for `COc1ccc(C2(C)CC(C)(C)Nc3ccccc32)cc1` (configuration not stated) was 0.418%.
With `CC(C)(O)C#Cc1ccc([C@@H]2[C@@H](CO)N3CCCCN(C(=O)c4ccc(F)cc4)C[C@@H]23)cc1`, the “activity change, negative = toxicity” value was 6.25%.
As for `O[C@@H]1CN(Cc2cccs2)[C@@H](c2ccccc2)C[C@H]1n1cc(-c2ccc(F)cc2)nn1`, the “activity change, negative = toxicity” value is 3.94%.
Consider `COC(=O)c1c(NC(=O)CC2Sc3ccc(C(F)(F)F)cc3NC2=O)sc(C)c1C` (configuration not stated), for which the “activity change, negative = toxicity” value is 3.54%.
The value for `COC(=O)c1ccc2nc(-c3ccc(F)cc3)c(Cc3ccccc3OC)n2c1` was 4.29%; that for `CC(C)C(NS(=O)(=O)c1ccc2c(c1)C(C)(C)C(=O)N2C)C(=O)NCc1ccccc1Cl` (configuration not stated) was -2.05%.
The value for `COc1ccc2c3c(n(C)c2c1)[C@H](CO)N(C(=O)Nc1ccccc1F)CC31CN(C)C1` was 2.87% [at 21 µM]; that for `C[C@H]1CN([C@@H](C)CO)C(=O)c2cc(NC(=O)CCCN(C)C)ccc2O[C@@H]1CN(C)S(=O)(=O)c1ccc(Cl)cc1` was 11.6% [at 21 µM].
As for `Cc1ccccc1OCCCCN1CCCCC1`, the figure is -3.74%; as for `Cc1ccc(SC[C@H](Cc2ccccc2)N2CC[C@@H](C)CCC2=O)cc1`, 13.1% [at 10 µM]; as for `CC(C)c1ccc(NC(=O)Nc2nc(C(N)c3ccccc3Cl)cs2)cc1` (configuration not stated), 1.49%.
